Data from PubChem BioAssay (NCI).
About 83,000 compounds went through this panel and 20% of them were active in at least one assay; those are over-represented in the sample as a whole.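 Single-concentration screen, 48 h exposure, 96-well plates. Endpoint: percent growth. Below 10 = active.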 A number with no mark means an inactive call. The source made the active and inactive calls.

Columns and labels:
Test in all cases: NCI-60 one-dose screen, 48 h (100 = growth as untreated, 0 = no growth, -100 = all killed)
Settings in all cases: 10 µM unless noted
NCI-H23 lung = tested on: NCI-H23 lung
NCI-H226 lung = tested on: NCI-H226 lung
NCI-H322M lung = tested on: NCI-H322M lung
HOP-62 NSCLC = tested on: HOP-62 NSCLC
NCI-H460 lung = tested on: NCI-H460 lung
NCI-H522 lung = tested on: NCI-H522 lung
A549/ATCC NSCLC = tested on: A549/ATCC NSCLC
786-0 renal = tested on: 786-0 renal
COLO 205 colon = tested on: COLO 205 colon
DU-145 prostate = tested on: DU-145 prostate
K-562 leukemia = tested on: K-562 leukemia
MALME-3M melanoma = tested on: MALME-3M melanoma
MDA-MB-231 breast = tested on: MDA-MB-231 breast
RXF 393 renal = tested on: RXF 393 renal
SF-268 CNS = tested on: SF-268 CNS
SF-295 CNS = tested on: SF-295 CNS
SF-539 CNS = tested on: SF-539 CNS
UACC-257 melanoma = tested on: UACC-257 melanoma
HOP-92 NSCLC = tested on: HOP-92 NSCLC
M14 melanoma = tested on: M14 melanoma

| Structure (SMILES) | growth (NCI-H23 lung) | growth (NCI-H226 lung) | growth (NCI-H322M lung) | growth (HOP-62 NSCLC) | growth (NCI-H460 lung) | growth (NCI-H522 lung) | growth (A549/ATCC NSCLC) | growth (786-0 renal) | growth (COLO 205 colon) | growth (DU-145 prostate) | growth (K-562 leukemia) | growth (MALME-3M melanoma) | growth (MDA-MB-231 breast) | growth (RXF 393 renal) | growth (SF-268 CNS) | growth (SF-295 CNS) | growth (SF-539 CNS) | growth (UACC-257 melanoma) | growth (HOP-92 NSCLC) | growth (M14 melanoma) |
| --- | --- | --- | --- | --- | --- | --- | --- | --- | --- | --- | --- | --- | --- | --- | --- | --- | --- | --- | --- | --- |
| COc1ccc(C(=O)/C=C/c2cc3c(c(OC)c2)OCC(=O)N3)cc1 | 58.5% | 87.6% | 87.8% | 87.4% | 9.81% (active) | 46.4% | 78% | 14.5% | 77% | -20.7% (active) | 7.5% (active) | 88.4% | 67.7% | 49.7% | 21.4% | 88.7% | 7.09% (active) | 91.6% | – | – |
| Cc1c(C(=O)O)nnn1-c1nccs1 | 94.5% | 95.9% | 99.8% | 84.1% | 98.5% | 77.9% | 79.2% | 97.1% | 107% | 104% | – | 102% | 91.6% | 112% | 102% | 101% | 92% | 80.8% | – | – |
| COc1ccc(/C(C)=C(\c2ccc(Cl)cc2)c2ccc(OCCCN(C)C)cc2)cc1F | 78.1% | 98% | 67.6% | 52.8% | -3.98% (active) | 77% | 57.2% | 62.2% | 7.6% (active) | 73.5% | -0.587% (active) | 17.2% | 73.7% | – | 81.8% | 53.5% | 44.9% | 17.1% | – | – |
| COc1cc2ccccc2cc1C(=O)NC(=S)Nc1ccc(-c2nc3ccccc3[nH]2)cc1 | 72.9% | 102% | 90.9% | 79.9% | 69.1% | 89.6% | – | 38% | – | 56.1% | 75.6% | 48% | 52.9% | 86.2% | 62% | 80.5% | 14.7% | 98% | 93.7% | 79.3% |
| COc1ccc(Oc2nc(Nc3ccc(N4CCCCC4)nc3)ncc2NC(=O)c2cc(OC)cc(OC)c2)cc1 | 68.8% | 60.2% | 48.9% | 42.5% | 19% | 26.6% | – | 39.6% | – | 40.7% | 18.6% | 64.4% | 61.5% | 41% | 46.3% | 23.7% | 21.3% | 59.4% | 76.4% | 32.3% |
| CS(=O)(=O)c1ccc(-c2[nH]c3ccc(F)cc3c2/C=N/O)cc1 | 94.3% | 92.8% | 90.1% | 80.7% | 105% | 82% | – | 95.8% | – | 97.2% | 89.4% | 105% | 89.2% | 104% | 93% | 100% | 88.8% | 86.7% | 87.6% | 96.6% |
| CCn1c(Sc2nnc(Nc3ccccc3)s2)nc2c1c(=O)n(C)c(=O)n2C | 88.2% | 102% | 91.4% | 93.5% | 106% | 114% | – | 93.2% | – | 113% | 114% | 94.9% | 97.8% | 91.4% | 103% | 91.9% | 96.2% | 97.4% | 61.5% | 104% |
| CCOC(=O)c1nnn(C(Cc2ccccc2Cl)C(=O)OCC)c1C (stereo not drawn) | 105% | 103% | 108% | 93.4% | 101% | 68.9% | 82.6% | 102% | 105% | 109% | – | 117% | 104% | 109% | 111% | 111% | 107% | 83.6% | – | – |
| COc1cc2c(cc1OC)-c1ccc3cc4c(cc3c1N(CCN1CCCC1)C2)OCO4 | 10.9% | -3.34% (active) | 5.86% (active) | -18.1% (active) | -19.4% (active) | -39.7% (active) | 5.78% (active) | -32% (active) | – | 11.5% | -3.86% (active) | 51.4% | -38.6% (active) | -3.76% (active) | 20.1% | 4.42% (active) | 4.16% (active) | 44.2% | – | 17.4% |
| CC(C)N(CCOC(=O)Nc1ccccc1Cl)C(C)C | 105% | 86.3% | 102% | 93.3% | 103% | 78.6% | 98.4% | 98.8% | – | 105% | 104% | 104% | 106% | 108% | 101% | 104% | 104% | 99.1% | – | 99.5% |
| COc1cc2c(cc1OC)-c1ccc3cc4c(cc3c1N(CCCn1ccnc1)C2)OCO4 | 16.6% | 51.9% | 76.9% | 24.9% | 6.34% (active) | -19.1% (active) | 56.2% | 35.1% | – | 39.6% | 20.4% | 47.8% | 56.7% | 57.8% | 34.4% | 27.7% | 13.3% | 52.8% | – | 27.1% |
| C=C1C(=O)O[C@H]2[C@H]1CC/C(COC(=O)/C=C\C(=O)NCc1ccc(Cn3c(=O)sn(CCCC)c3=O)cc1)=C\CC[C@@]1(C)O[C@@H]21 | -61.4% (active) | -70.4% (active) | 35.4% | -35.7% (active) | -54.3% (active) | -44.5% (active) | 0.708% (active) | -76.8% (active) | -51.2% (active) | -95.5% (active) | 0.287% (active) | -93.3% (active) | -84.4% (active) | – | -64.4% (active) | 65.1% | -98.9% (active) | -52.8% (active) | – | – |
| Cc1cc(-c2noc(C(F)(F)F)n2)ccc1N1CCN(c2cc(C(=O)N(C)C)no2)CC1 | 55.6% | 55.8% | 101% | 68.1% | 75.7% | 57% | – | 80.4% | – | 85.2% | 33.1% | 78.5% | 69.6% | 105% | 82.2% | 49.8% | 86.1% | 54% | 63.5% | 81.5% |
| CC/C=C/[C@@H]1C=C[C@@H]2CCC[C@H]2[C@@H]1CC[C@H](O)[C@H](C)N | -63.4% (active) | 91.5% | -35.4% (active) | -89.7% (active) | -83.1% (active) | -56.9% (active) | – | -92.4% (active) | – | -12.9% (active) | -18.6% (active) | -80.2% (active) | -22.5% (active) | – | 29.2% | -71.3% (active) | -67.6% (active) | -71.5% (active) | 12% | -76.4% (active) |
| CC(C)n1nc(C#Cc2cccc3cc(-c4cccc(C(F)(F)F)c4)ncc23)c2c(N)ncnc21 | 78.6% | 48.2% | 94.8% | 59.7% | 48.9% | 43.7% | – | 89% | – | 89.4% | 2.23% (active) | 93.1% | 59.8% | 81.7% | 76% | 91% | 54.4% | 82.7% | 78% | 56.2% |
| NC(N)=N/N=C(/c1ccccc1)c1ccccc1F | 34.4% | 14.4% | 62% | 17.5% | 13.2% | 4.97% (active) | – | -26.2% (active) | – | 15% | 4% (active) | 35.7% | 22.1% | 43% | 51.8% | 11.8% | 2.84% (active) | 68.1% | 57.8% | -45.4% (active) |
